Laboratory results from PubChem BioAssay (Tox21).
Results filed as inconclusive are left out. A number with no mark means an inactive call. Active and inactive are the calls of the source. Calls come from the whole dose curve.

Each compound was assayed against Progesterone receptor (Homo sapiens) (UniProt P06401) (assay: qHTS assay to identify small molecule agonists of the progesterone receptor (PR) signaling pathway (AID 1346784; note: nearly all actives have a fitted effect of over 30% in size)). Details: PR-UAS-bla HEK293T, beta-lactamase FRET ratio, 16 h; series mostly up to 92.4 µM; activation: at the top concentration.
In short: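 Compounds were tested for PR agonism in HEK 293T cells bearing a beta-lactamase gene under UAS control. Treatment lasted 16 hr at 37C; signal came from fluorescence of a FRET substrate.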
% is set by controls: 0 for no effect and ±100 for the full control effect; potency is the fitted concentration of half-maximal effect.

Sequence of Progesterone receptor (Homo sapiens) (P06401 whole entry, looked up): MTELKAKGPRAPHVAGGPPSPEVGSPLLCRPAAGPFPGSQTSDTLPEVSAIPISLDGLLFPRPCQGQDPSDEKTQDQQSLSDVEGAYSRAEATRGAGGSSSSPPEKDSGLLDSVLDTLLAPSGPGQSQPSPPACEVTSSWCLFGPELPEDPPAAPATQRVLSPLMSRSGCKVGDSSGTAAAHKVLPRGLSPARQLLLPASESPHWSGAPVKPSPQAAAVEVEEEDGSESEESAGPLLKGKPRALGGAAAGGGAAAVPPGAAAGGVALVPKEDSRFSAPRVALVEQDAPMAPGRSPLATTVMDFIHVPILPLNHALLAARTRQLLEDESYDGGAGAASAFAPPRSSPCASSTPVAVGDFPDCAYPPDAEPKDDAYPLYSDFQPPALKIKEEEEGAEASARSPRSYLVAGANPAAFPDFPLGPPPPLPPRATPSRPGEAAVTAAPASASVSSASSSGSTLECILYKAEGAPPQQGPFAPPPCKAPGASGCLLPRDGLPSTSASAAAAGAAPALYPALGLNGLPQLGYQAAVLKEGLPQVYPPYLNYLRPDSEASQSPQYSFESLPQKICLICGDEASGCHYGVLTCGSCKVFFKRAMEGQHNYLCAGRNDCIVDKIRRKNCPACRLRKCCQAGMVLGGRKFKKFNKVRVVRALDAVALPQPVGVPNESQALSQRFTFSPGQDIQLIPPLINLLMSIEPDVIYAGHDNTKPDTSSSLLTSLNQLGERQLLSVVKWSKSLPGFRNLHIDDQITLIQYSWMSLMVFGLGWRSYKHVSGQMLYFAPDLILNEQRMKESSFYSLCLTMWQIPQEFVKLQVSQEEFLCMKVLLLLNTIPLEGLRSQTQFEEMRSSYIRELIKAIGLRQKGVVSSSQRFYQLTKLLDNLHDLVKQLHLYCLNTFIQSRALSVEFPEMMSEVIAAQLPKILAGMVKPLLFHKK

SMILES | Potency | activation
CCCCN1C=CN(C)C1 | 2.46 µM (active) | –
CCCC(C)C(=O)OCC (stereo not given) | – | -2.35%
C[C@H]1C[C@H]2[C@@H]3CCC4=CC(=O)C=C[C@]4(C)[C@H]3C(=O)C[C@]2(C)[C@@]1(O)C(=O)CO | – | 4.48% [at 42.5 µM]
CC[N+](C)(CC)CCOC(=O)C1c2ccccc2Oc2ccccc21 | – | 0.0891% [at 42.5 µM]
CO/N=C(\C(=O)N[C@@H]1C(=O)N2C(C(=O)O)=C(CSc3nc(=O)c(O)nn3C)CS[C@H]12)c1csc(N)n1 | – | -0.567% [at 42.5 µM]
CC(=O)N[C@H]1[C@H]([C@H](O)[C@H](O)CO)OC(C(=O)O)=C[C@@H]1N=C(N)N | – | 3.95% [at 42.5 µM]
CCOc1ccc2nc(S(N)(=O)=O)sc2c1 | – | 0.564% [at 42.5 µM]
O=S(=O)(O)c1cccc2c(S(=O)(=O)O)cccc12 | – | -0.904%
NC(=O)N[C@@H](CCC(=O)O)C(=O)O | – | 1.92% [at 42.5 µM]
CNCC(O)c1ccc(O)c(O)c1 (stereo not given) | – | -0.707% [at 42.5 µM]
[Ca+2] | – | -0.0403%
O=C(O)CC(C(=O)O)S(=O)(=O)O (stereo not given) | – | -0.896%
CC(=O)C1CCCCC1=O (stereo not given) | – | 5.05%
CO[C@@]1(NC(=O)C(C(=O)O)c2ccc(O)cc2)C(=O)N2C(C(=O)O)=C(CSc3nnnn3C)CO[C@@H]21 (stereo not given in full) | – | 0.82% [at 42.5 µM]
O=S(=O)(O)c1cccc2ccccc12 | – | 0.352%
CC[N+](CC)(CC(=O)Nc1c(C)cccc1C)Cc1ccccc1 (tested in a mixture with another compound) | – | 2.45% [at 42.5 µM]
CN(C)C(=O)Oc1cccc([N+](C)(C)C)c1 | – | -0.694% [at 42.5 µM]
CCN[C@@H]1C[C@H](N)[C@@H](OC2OC(CN)=CCC2N)[C@H](O)[C@H]1O[C@H]1OC[C@](C)(O)[C@H](NC)[C@H]1O (stereo not given in full) | – | 0.0091% [at 0.349 µM]

SMILES | Potency | activation
O=C(O)CNC(=O)c1ccc(CO)o1 | – | 0.0551%
CC(C)(C)C(=O)Oc1ccc(S(=O)(=O)Nc2ccccc2C(=O)NCC(=O)O)cc1 | – | -1.34% [at 42.5 µM]
CN(C)CCN(C)CCN(C)C | – | 0.447%
Cc1c(N)c(=O)n(-c2ccccc2)n1C | – | -0.493% [at 42.5 µM]
NCCCC[C@H](N[C@@H](CCc1ccccc1)C(=O)O)C(=O)N1CCC[C@H]1C(=O)O | – | 1.35% [at 42.5 µM]
Nc1ccn([C@@H]2O[C@H](CO)[C@@H](O)C2O)c(=O)n1 (stereo not given in full) | – | -5.25%
CC(C(=O)O)c1cccc(Oc2ccccc2)c1 (stereo not given) | – | -1.59% [at 42.5 µM]
O=C(O)CCCC[P+](c1ccccc1)(c1ccccc1)c1ccccc1 | – | 0.26% [at 42.5 µM]
CCCCCCCCCCCCCCCCCCO | – | -0.593% [at 42.5 µM]
CC12CCC(C(=O)C1=O)C2(C)C (stereo not given) | – | 0.848%
Cc1ccc(C(=O)c2ccc(CC(=O)O)n2C)cc1 | – | -0.589% [at 42.5 µM]
C[N+]1(C)CCCC(OC(=O)C(O)(c2ccccc2)c2ccccc2)C1 (stereo not given) | 15 µM (active) | –
NCCCC(N)(C(=O)O)C(F)F (stereo not given) | – | -1.3% [at 42.5 µM]
Cc1coc2ccccc2c1=O | – | 0.634% [at 42.5 µM]
CC(C)COC(=O)c1ccc(N)cc1 | – | -1.74% [at 42.5 µM]
CN1[C@@H]2CC[C@H]1CC(OC(=O)C(O)c1ccccc1)C2 (stereo not given in full) | – | 0.49% [at 42.5 µM]
COc1cccc(OC)c1C(=O)N[C@@H]1C(=O)N2[C@@H]1SC(C)(C)[C@@H]2C(=O)O | – | 4.69% [at 42.5 µM]
